This note sets out measurements from PubChem BioAssay (NCI).

About 79,000 compounds went through this panel and 15% of them were active in at least one assay; those are over-represented in the sample as a whole. Unmarked numbers belong to inactive results. Active and inactive are the calls of the source. Cut-off read from the data, not from the text of the source: active = growth inhibition above about 70%; inactive = the rest.

This assay in a line: NCI Yeast Anticancer Drug Screen. Data for the mec2-1 strain (AID 157). The following applies: S. cerevisiae mec2-1 strain, at 50.0 µM, hits give high values. On the procedure: Growth inhibition of yeast strains with defined genetic alterations is measured as a screen for potential anti-cancer activity. Selected strains with alterations in DNA damage repair or cell cycle control were exposed to compounds and growth inhibition was measured relative to vehicle treated controls. The strain used in this assay is mec2-1
Take `NS(=O)(=O)c1ccc(NC(=O)Nc2cccc(Cl)c2)cc1`: the growth inhibition is 12.6%.

As to `Cc1ccc(C)c(NC(=O)Oc2ccc(Cl)cc2Cc2ccccc2)c1`, the growth inhibition is -3.5%.

`CCCC(=O)Oc1ccc2ccccc2c1`: the growth inhibition is 23.5%.

With `COc1cc2c(cc1OC)C(=O)C1(CO)COC(=O)C1C2` (stereo not given), the growth inhibition was -19%.

As to `Cc1cc(N=C2C=CC(=O)C=C2)ccc1O`, the growth inhibition was 21.6%.

On to `NC(=O)N1CCCC1=O`, for which the growth inhibition was -18.9%.

In the case of `O=C1NC(=O)C(c2ccc(C(=O)O)cc2)N1` (stereo not given), the growth inhibition was -10%.

For `O=[N+]([O-])c1ccc(/C=N/C(/N=C/c2ccc([N+](=O)[O-])cc2)c2ccc([N+](=O)[O-])cc2)cc1`, the growth inhibition is -6.25%.

`CC(=O)Oc1ccc(C2(c3ccc(OC(C)=O)cc3)C(=O)Nc3ccccc32)cc1`: the growth inhibition was -16.3%.

For `CCCCOc1ccc([N+](=O)[O-])cn1`, the growth inhibition is -14.6%.

With `CCCCCCCCCc1ccc(COCCCC)cc1`, the growth inhibition was 55.1%.

For `CC(CN(C)C)CN1c2ccccc2Sc2ccccc21` (stereo not given), the growth inhibition is -2.4%.

Take `[N-]=[N+]=Nc1ccnc2c(C(F)(F)F)cccc12`: the growth inhibition is -18.1%.

Turning to `Nc1nc(=S)c2[nH]cnc2[nH]1`, the growth inhibition is -4.95%.

Consider `C#CCOC(=O)C(N)CS` (stereo not given), for which the growth inhibition is -20.3%.

For the molecule `O=C(Nc1ccc(C2=NCCN2)c(O)c1)c1ccc(C(=O)Nc2ccc(C3=NCCN3)c(O)c2)cc1`, the growth inhibition was 3.95%.

As for `C[N+](C)(Cc1cccc(Cl)c1)c1nnn[n-]1`, the growth inhibition is -18.9%.

In the case of `CC(C(=O)C(=O)Nc1ccc(Cl)cc1)C(=O)c1ccc(Cl)cc1` (stereo not given), the growth inhibition was -7.15%.

Regarding `OC1CCCCC2CC2C1O` (stereo not given), the growth inhibition is -2.8%.

In the case of `CCOC(=O)c1ccc(NCc2cccc([N+](=O)[O-])c2)cc1`, the growth inhibition was -18.5%.

For the molecule `COC(=O)CCC(=O)CN1C(=O)c2ccccc2C1=O`, the growth inhibition is 9.1%.

Consider `O=C1CC2C3CC4(OCCO4)C4C3CC2C14` (stereo not given), for which the growth inhibition was 2.45%.

Consider `OCc1ccccc1F`, for which the growth inhibition was -34%.

In the case of `O=c1cc(-c2ccc(O)cc2)oc2cc(O)cc(O)c12`, the growth inhibition is -5.65%.

In the case of `CCCCCCCCN1COC2CCc3ccccc3C21` (stereo not given), the growth inhibition is 93.8% (active).

As for `S=c1[nH]ncn2nc3ccccc3c12`, the growth inhibition is 2.5%.

Regarding `COC1OC(CO)C(O)C(NC(=O)[C@H](Cc2ccc(O)cc2)NC(=O)OCc2ccccc2)C1O` (stereo not given in full), the growth inhibition was -3.75%.

With `Nc1ccccc1SC(CC(=O)c1ccccc1)c1cccc([N+](=O)[O-])c1` (stereo not given), the growth inhibition is -26.1%.

Take `COc1ccc(C(=O)/C=C/c2c[nH]c3ccccc23)c(O)c1`: the growth inhibition is 9.85%.

In the case of `O=C(O)c1c2c(nc3ccccc13)CCC2`, the growth inhibition is -9.75%.

As for `C1CCCC(N2N=NC3C4CC(C5N=NN(C6CCCCCC6)C45)C32)CC1` (stereo not given), the growth inhibition was 17.5%.

Turning to `COc1cc(NC(C)CCCN)c2nccc(C)c2c1` (stereo not given), the growth inhibition is 12.2%.

For `COc1ccccc1/C=N/Nc1ccc([N+](=O)[O-])cc1[N+](=O)[O-]`, the growth inhibition is 5.15%.

In the case of `CCCCCCCCCCC/C=N\[N+](C)(C)C`, the growth inhibition was 99.3% (active).

With `COc1cc(/C=N\N=C(/C)c2ccc(C)cc2C)cc(OC)c1OC`, the growth inhibition was 23.1%.

With `Cc1ccc([N+](=O)[O-])cc1Br`, the growth inhibition is -16.1%.

In the case of `O=C(OCc1ccccc1)c1ccccc1`, the growth inhibition was 3.05%.

Consider `CN(C)c1cc(N(C)C)c2cc(C#N)ccc2n1`, for which the growth inhibition is 3.05%.

In the case of `Cc1c(C)c2cc(Br)ccc2[nH]c1=O`, the growth inhibition is -6.2%.

As for `COc1ccc(OC)c2c(Nc3ccc(S(=O)(=O)O)c4cc(S(=O)(=O)O)cc(S(=O)(=O)O)c34)cc(C)nc12`, the growth inhibition is -6.4%.
